Sampled rows, rich in hits. Any-hit rate of the full collection: about 15%.
DT40 TDP1 CPT – growth inhibition of DT40 Tdp1-/-;hTDP1 cells with camptothecin (screen for TDP1 inhibitors); chicken DT40 Tdp1-/-;hTDP1 cells + 20 nM CPT, ATP luminescence, 48 h; Potency, µM (top dose mostly 46.2 µM), hits mostly inhibitors; 420,000 tested, 12% active; AID 686979; also: nearly all actives have a fitted effect of over 55% in size
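Chicken DT40 Tdp1-/- cells complemented with human TDP1, 400 cells/well, exposed to compounds plus 20 nM camptothecin for at least 48 h at 37 C; viability read as ATP content by CellTiter-Glo luminescence.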
Gal4-VP16 FLuc – inhibits Gal4-VP16 luciferase reporter, ROR gamma counter-screen | 310,000 tested, 3.5% active | AID 2546 | Potency, µM (doses to about 53.6 µM), usual class: inhibitors | Drosophila S2 Gal4-VP16 UAS-luciferase, luminescence, 20 h;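 also: Gal4-VP16 expression switched on by copper sulfate through the metallothionein promoter; nearly all actives have a fitted effect of over 50% in size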
ALOX12 inh – inhibitors of human 12S-lipoxygenase ALOX12. P18054. purified 12hLO, xylenol orange hydroperoxide absorbance. Potency, µM (highest dose often 108 µM), actives largely listed as inhibitors. 580,000 tested, 1.1% active. AID 1671190
Target sequence (P18054 whole entry, looked up): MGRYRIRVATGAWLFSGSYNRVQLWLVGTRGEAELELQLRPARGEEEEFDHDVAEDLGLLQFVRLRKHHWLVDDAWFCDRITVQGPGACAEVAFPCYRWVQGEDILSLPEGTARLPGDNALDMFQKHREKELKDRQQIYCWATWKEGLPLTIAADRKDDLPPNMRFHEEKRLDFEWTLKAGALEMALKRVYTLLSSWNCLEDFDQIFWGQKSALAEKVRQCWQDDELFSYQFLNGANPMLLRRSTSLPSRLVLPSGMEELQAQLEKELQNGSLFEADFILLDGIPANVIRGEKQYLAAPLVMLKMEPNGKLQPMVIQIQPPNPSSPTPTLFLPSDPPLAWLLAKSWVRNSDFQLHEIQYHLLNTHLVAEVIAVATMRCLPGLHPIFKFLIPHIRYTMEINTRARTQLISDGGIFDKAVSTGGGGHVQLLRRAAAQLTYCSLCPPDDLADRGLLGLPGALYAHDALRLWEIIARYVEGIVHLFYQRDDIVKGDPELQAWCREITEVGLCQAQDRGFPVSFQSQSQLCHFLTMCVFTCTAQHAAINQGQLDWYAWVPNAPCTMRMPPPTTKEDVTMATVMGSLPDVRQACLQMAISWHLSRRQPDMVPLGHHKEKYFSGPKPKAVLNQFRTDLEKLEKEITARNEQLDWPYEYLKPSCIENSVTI
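Purified human 12hLO at 150 nM in 25 mM Hepes, 0.01% Triton X-100, pH 7.0, preincubated 15 min at room temperature with compound. Reaction started with 40 uM arachidonic acid, 30 min at room temperature. Hydroperoxide measured by Fe-xylenol orange, 573/405 nm absorbance ratio.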
ELG1 repair inh – blocks ELG1-dependent DNA repair in HEK293T cells. Potency, µM (series often up to 46.1 µM), most hits filed as inhibitors. AID 504467. 330,000 tested, 2.3% active. HEK293T ELG1-luciferase reporter, luminescence, 16 h; DNA damage induced by 5-fluorouridine; also: nearly all actives have a fitted effect of over 55% in size
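Reporter activity after DNA damage by 5-fluorouridine is monitored. Compound-treated cells incubate 16 hr at 37 °C, then ONE-Glo is added for 30 min before luminescence reading.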
TDP1 cell noCPT – qHTS for Inhibitors of human tyrosyl-DNA phosphodiesterase 1 (TDP1): qHTS in cells in absence of CPT | DT40 Tdp1-/- hTDP1 cells, no CPT, ATP luminescence, 48 h | Potency, µM (series often up to 46.2 µM), hits mostly inhibitors | 420,000 tested, 15% active | AID 686978, 2013; also: nearly all actives have a fitted effect of over 55% in size
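Chicken DT40 Tdp1-/- cells complemented with human TDP1, screened without camptothecin (DMSO vehicle only), 400 cells/well. Compounds pin-transferred, cells incubated at 37 °C for at least 48 hr. Growth read as ATP-dependent luminescence (CellTiter-Glo, 30 min at RT).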
RORg inh – inhibitors of mouse ROR gamma transcriptional activity | Drosophila S2 Gal4-RORgamma UAS-luciferase reporter, 20 h | Potency, µM (highest dose often 53.6 µM), actives largely listed as inhibitors | 310,000 tested, 5.4% active; also: nearly all actives have a fitted effect of over 60% in size
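In this cell-based reporter format, copper sulfate (700 uM final) drives Gal4–ROR gamma fusion expression from a metallothionein promoter in Drosophila Schneider cells; compounds preincubated 1 hr, reporter read after 20 hr at ambient temperature.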
Hits are given with their value; n = inactive; u = inconclusive; x = no result given; [ ] = remark or other dose. Calls follow the shape of the dose curve; as a rule, active = well fitted curve in the direction sought with a large enough effect; inconclusive = small, poorly fitted or top-dose-only effect, or another doubt; inactive = no such curve, though single readings can be large; an effect the other way counts as inactive or inconclusive.

SMILES | DT40 TDP1 CPT | Gal4-VP16 FLuc | ALOX12 inh | ELG1 repair inh | TDP1 cell noCPT | RORg inh
CCSc1ccc2nnc(-c3cccc(F)c3)n2n1 | n | n | u | 21µM | u | u
O=C(Nc1ccc2ncccc2c1)c1cccc(Br)c1 | u | n | u | u | n | n
Cc1ccc(S(=O)(=O)N/N=C/c2cc(Br)ccc2O)cc1 | u | n | n | n | n | n
CC1CC(C)CN(C(=O)C2CCC(CNS(=O)(=O)c3ccccc3)CC2)C1 (stereo not given) | u | n | n | n | 29µM | n
O=C(NCCOc1ccccc1)c1ccccc1SCC(=O)N1CCCC1 | n | x | n | n | n | x
COc1cc(CSc2nnnn2-c2ccc(C)cc2)cc(OC)c1OC | 5.8µM | n[0.365 µM] | n | n | 5.01µM | n
CCC(C)NC(=O)c1ccccc1NC(=O)C1CCN(S(=O)(=O)Cc2ccc(C)cc2)CC1 (stereo not given) | x | x | n | x | x | x
COc1ccccc1/C=C/CN1CCC(Oc2ccc(C(=O)N3CCCCC3)cc2)CC1 | u | n | n | n | 26µM | n
CC1=NN(c2nc(-c3ccc(C)cc3)cs2)C(=O)C1N=Nc1cccc(C)c1 (stereo not given) | u | u | n | u | u | 7.08µM
CCOc1ccc(-c2nc(CNC(=O)NC3CCCC3)c(C)o2)cc1 | x | x | n | x | x | x
O=C(CSc1ccc2nnc(-c3cccnc3)n2n1)NCC1CCCO1 (stereo not given) | n | n | n | n | n | u
CN(Cc1ccccc1)C(=O)c1ccc(NC(=O)Cc2ccc(NC(=O)C3CCN(C(=O)C4CCCC4)CC3)cc2)cc1 | u | x | n | x | u | x
CC(=O)N/N=C/c1ccc(C(C)C)cc1 | x | x | n | x | x | x
O=C(CSc1nc(-c2ccccc2)cn1-c1ccccc1)Nc1ccccc1 | u | x | n | x | u | x
O=C(Nc1cccc(NC(=O)c2nccc3ccccc23)c1)c1ccco1 | u | n | n | n | 10µM | n
CS(=O)(=O)N1CCCN(C(=O)C2CCC2)CCNC(=O)CC1c1ccccc1 (stereo not given) | x | x | n | x | x | x
COc1ccc(NC(=O)C(=O)Nc2cccc3cccnc23)c(OC)c1 | n | 2.51µM | n | n | n | 1.41µM
Cc1ccc(OCC(=O)Nc2ccccc2N2CCCC2)c(C)c1 | u | n | n | n | 29µM | n
O=C(C1CCCC1)N1Cc2ccccc2CC2(CCCN(Cc3ccccc3)C2)C1 (stereo not given) | x | x | n[6.33 µM] | x | x | x
COCCCn1c(=S)[nH]c2ccc(N3CCOCC3)cc2c1=O | n | u | u | n | n | u
COc1ccc(-c2cc(C(F)(F)F)n3nc(C(=O)Nc4cc(Cl)cc(Cl)c4)cc3n2)cc1 | n | x | n | x | u | x
COC(=O)/C=C1\OC(C2CC2)c2ccccc21 (stereo not given) | 8.2µM | x | n | x | 16.4µM | x
O=c1ccc2cc(O)c(O)cc2o1 | 16µM | n | u | n | u | n
Cc1onc(-c2c(Cl)cccc2Cl)c1C(=O)NC1CCCCC1 | u | n | n | n | 9.2µM | n
CCOC(=O)CN(C(=O)CSc1nnc2c(n1)[nH]c1ccccc12)c1ccccc1 | u | n | n | n | u | n
SMILES | DT40 TDP1 CPT | Gal4-VP16 FLuc | ALOX12 inh | ELG1 repair inh | TDP1 cell noCPT | RORg inh
CCOC(=O)C1(CCc2ccccc2)CCN(Cc2ccc(C(=O)OC)cc2)CC1 | u | n | n | n | 16µM | n
Nc1nccnc1C(=O)Nc1ccc(C(=O)NCC(F)(F)F)cc1 | x | x | n | x | x | x
COc1ccc(NC(=O)c2nc(S(=O)(=O)Cc3ccc(C)cc3)ncc2Cl)cc1 | 16µM | x | n | x | 2.1µM | x
O=c1c2ccc(Cl)cc2nc2n1CC/C2=C\c1cccc(O)c1 | u | n | n | n | u | n
CCCN(CC1CC1)C(=S)NC(=O)c1ccccc1C | n | x | n | x | n | x
CCc1ccc(NS(=O)(=O)c2c(-c3ccccc3)csc2C(=O)OC)cc1 | u | x | n | x | 23µM | x
O=C(CCCCCn1c(=S)[nH]c2ccc(N3CCOCC3)cc2c1=O)NCc1cccc(Cl)c1 | n | n | n | u | n | 10µM

Bioassay records deposited in PubChem BioAssay by National Center for Advancing Translational Sciences (NCATS).
